Screening results: PubChem BioAssay, Broad Institute
Hits are enriched below; roughly 4.8% of the tested compounds scored in any of these assays.
ALR H2O2 inh = inhibitors of human sulfhydryl oxidase ALR | inhibition, % (concentration not given with the values) | AID 485317 | P55789 | 290,000 tested, 3.8% active | purified ALR, DTT oxidation, H2O2 HRP-luminol luminescence;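 active means mean replicate inhibition above about 79%, with every replicate also reaching it, limit read from the data; inconclusive means only one of the two criteria met; inactive means mean below limit and not every replicate reaching it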
Target sequence (P55789 whole entry, looked up): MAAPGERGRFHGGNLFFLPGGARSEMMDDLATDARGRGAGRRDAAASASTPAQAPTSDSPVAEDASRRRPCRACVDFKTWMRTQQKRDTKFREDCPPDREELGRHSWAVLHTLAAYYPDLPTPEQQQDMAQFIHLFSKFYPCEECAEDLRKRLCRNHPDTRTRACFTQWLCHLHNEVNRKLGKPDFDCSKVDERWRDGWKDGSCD
HIF activator = HIF pathway transcriptional activation; activation, % at 7.5 µM (by protocol); 300,000 tested, 0.32% active; U2OS HRE-luciferase reporter, luminescence; normalized: DMSO 0%, desferrioxamine 100%;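 active means mean activation of at least 10% of the iron chelator positive control signal, with at least half of replicates also reaching 10%; inconclusive means mean and replicate majority disagree about reaching 10%; inactive means mean and most replicates under 10%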
AI-2 QS mod = modulators of Vibrio harveyi AI-2 quorum sensing system | Vibrio harveyi JMH597 AI-2 luminescence/OD600 ratio, 9 h; hits give low values; strain lacks LuxN and CqsS sensors; 0 = neutral-control median | activity change, % at 7.5 µM | 300,000 tested, 0.4% active | AID 2094; in the data active means activity change below about -75%, passing the limit was not always enough; inconclusive means no clear call, values can overlap the other calls;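 further: luminescence divided by OD600 gain over 9 h not by final OD600 alone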
Mot1-301 SUMO = inhibitors of SUMOylation pathway: yeast Mot1-301 growth rescue; S. cerevisiae Mot1-301 growth rescue, ATP luminescence, 38.5C; percent above DMSO median, 100 means doubled; growth rescue, % at 18.8 µM; 320,000 tested, 1% active; AID 2716;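 active means every valid replicate shows activation above 250% relative to neutral control wells; inactive means the rest, any valid replicate at or below 250%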;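 further: OY570 slx delta 5 strain wells were the positive control but not used for scaling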
* hit, by the source's call; ? = inconclusive; . = no result shown; ! = not active in a repeat.

SMILES | ALR H2O2 inh | HIF activator | AI-2 QS mod | Mot1-301 SUMO
Cc1ccc(SCc2cc(=O)c3c(=O)n(-c4ccccc4)[nH]c3[nH]2)cc1 | 94* | 0 | 42 | -20
Cc1ccc(S(=O)(=O)N2CCOCC2)cc1C(=O)Nc1ccccc1N1CCOCC1 | . | . | . | 27
CCOC(=O)CSC1=C(C#N)C(=O)NC(c2ccc(OC)cc2)S1 (stereo unspecified) | 98* | -1 | 23 | -26
Cc1ccc2[nH]cc(CCNC(=O)c3cccs3)c2c1 | 97* | -18 | -28 | 7
COCCn1c(-c2ccccc2)csc1=Nc1cccnc1 | -2 | 0 | 44 | 16
C/C(=N/NS(=O)(=O)c1ccc(Cl)cc1)c1ccc2c(c1)OCO2 | 40 | 0 | 14 | -12
CCOC(=O)N1CCN(c2ccc(Cl)c(Cl)c2)CC1 | -4 | 107* | 12 | 2
CC(C)(C)CC(=O)Nc1ccc(Nc2ccccc2)cc1 | 99* | 2 | -41 | .
CCCCSCc1ccc(C(=O)O)o1 | -7 | 1 | 40 | 23
COc1ccc(CCNC(=O)COC(=O)CCC(=O)c2ccc(F)cc2)cc1OC | 3 | 299* | 28 | -4
Cc1ccc(C(C)C)c(OCC(=O)NN2C(=O)c3ccccc3C2=O)c1 | 1 | -1 | 16 | -10
N#CC1=C(N)Oc2n[nH]c(-c3cccs3)c2C1c1ccco1 (stereo unspecified) | 75* | 0 | 19 | -6
CCc1c(O)nc(SCC(=O)NCc2ccco2)[nH]c1=O | 98* | -1 | 15 | -10
Cc1ccc(CN(C)C(=O)CSc2nnc3n2CCCCC3)c(C)c1 | . | . | . | -16
Cc1ccsc1-c1n[nH]c(=S)n1CC(C)C | 94* | 0 | 22 | -1
C[C@@H]1C(=O)O[C@H](C)[C@H]1C[C@@H](O)[C@](C)(O)C1CC[C@@]2(O)C3=CC(=O)[C@@H]4C[C@@H](O)[C@@H](O)C[C@]4(C)C3CC[C@]12C (stereo partly specified) | -18 | . | . | -9
COc1ccc(C(=O)N/N=C/c2sc3ccccc3c2O)cc1 | 81* | 0 | -92* | -9
CSc1ccc(/C=C/C(=O)c2c(O)cc(C)oc2=O)cc1 | 98* | 1 | 20 | 70
O=C(O)c1cccc2c3c([nH]c12)CCCC3 | 87* | -1 | 26 | 147
CCC(=O)c1ccc(OCC(=O)NCCc2ccccn2)cc1 | 1 | 0 | 10 | -9
Oc1c(C(Nc2nccs2)c2ccc(C(F)(F)F)cc2)ccc2cccnc12 (stereo unspecified) | . | 58* | ? | .
CC(=O)c1cccc(NC(=O)CN2C(=O)C(=O)N(Cc3ccco3)C2=O)c1 | 0 | . | . | 5
S=C(NC1CC1)N1CCN(c2ccc(Cl)cc2)CC1 | 98* | 0 | 5 | 18
COc1ccc(-c2nc3cc(C)ccn3c2NCc2ccc3c(c2)OCO3)cc1 | 58 | 2 | 11 | 1
CCOC(=O)N1CCN(S(=O)(=O)N2CCCC(C(=O)NCc3cccc(OC)c3)C2)CC1 (stereo unspecified) | -6 | 0 | 19 | 128
SMILES | ALR H2O2 inh | HIF activator | AI-2 QS mod | Mot1-301 SUMO
Cc1ccc(Cc2c(C)c(C#N)c3[nH]c4ccccc4n3c2=O)cc1 | -20 | 0 | -2 | -7
COc1cc(/C=N/n2cnnc2)ccc1OCc1ccc(C)cc1 | . | 2 | 15 | 142
CCC(c1nnc(SCC(=O)Nc2ccc(C(=O)Nc3ccccc3OC)cc2)o1)N(C)C (stereo unspecified) | 99* | 0 | 4 | 74
CC(NC(=O)C(=O)N1CCCCC1)C(c1cccs1)N1CCN(c2ccccc2)CC1 (stereo unspecified) | 99* | -1 | 8 | 14
O=C(CSc1nc2ccccc2c(=O)[nH]1)Nc1ccc(Br)cc1 | . | 38* | 2 | -1
Cc1conc1NC(c1cccs1)c1ccc2cccnc2c1O (stereo unspecified) | -10 | 3 | 43 | -5
CCC(=O)NC(=S)Nc1ccc(NC(=O)c2ccccc2[N+](=O)[O-])cc1 | . | 2 | 28 | 5
Oc1ccccc1CNc1ccc2c(c1)OCCO2 | 99* | 1 | -1 | 13
Cc1ccc(CS(=O)Cc2ccc(C(=O)N3CCN(c4ccc(F)cc4)CC3)o2)cc1 (stereo unspecified) | 39 | 0 | 12 | 11
Cc1ccc2[nH]c(C)c(/C=C/c3cc[n+](C)cc3)c2c1 | 99* | -43 | -5 | -16
CSc1ccc(C(=O)C2CCCN(C(=O)c3ccc4c(c3)OCO4)C2)cc1 (stereo unspecified) | 6 | 0 | -1 | -9
O=C(O)CCCC(=O)N1N=C(c2c(-c3ccccc3)c3cc(Cl)ccc3[nH]c2=O)CC1c1cccs1 (stereo unspecified) | 87* | 0 | -6 | 6
COc1ccc(C2Nc3ccccc3NC3=C2C(=O)CC(C)(C)C3)c(OC)c1OC (stereo unspecified) | 98* | -1 | 1 | 4
NC(=O)c1ccc(NC(=O)CSc2cn(CC(=O)N3CCOCC3)c3ccccc23)cc1 | 99* | 0 | 16 | -15
Cc1ccc2c(c1)c1c(n2CC(O)CN2CCCCC2C)CCCC1 (stereo unspecified) | 95* | -1 | 36 | 162
CSCc1ccc(C(=O)NC(C)c2ccc(-n3ccnc3)cc2)cc1 (stereo unspecified) | 98* | 0 | 4 | -3
CCCCCOc1ccc(CN2CCOCC2)cc1Cl | -15 | 4 | -1 | 83
O=C(Nc1cccc(N=Cc2cc(Cl)cc(Br)c2O)c1)c1ccco1 | -8 | . | 10 | 243
CC(C)CNC(=O)c1cc(-c2ccco2)on1 | 25 | 5 | 10 | 5
CCOC(=O)C1=C(COC(=O)C(C)(C)Oc2ccc(Cl)cc2)NC(=O)NC1C (stereo unspecified) | -3 | . | . | -1
Cc1cc(C)c(NC(=O)CSc2nc3ncc(Cl)cc3[nH]2)c(C)c1 | -1 | -1 | 20 | -3
Cc1ccc(SCC(=O)NNC(=O)CCS(=O)(=O)c2ccccc2)cc1 | -5 | . | . | 0
CC(NC(=O)COC(=O)c1cccc(S(=O)(=O)N2CCCC2)c1)c1ccccc1 (stereo unspecified) | . | . | . | 7
O=C(Nc1ccc(-c2csnn2)cc1)C1CC1 | -17 | 0 | 17 | 180
COCCN(CC(=O)Nc1cc(Cl)ccc1-n1cncn1)Cc1nc2ccccc2c(=O)[nH]1 | 0 | . | . | 0
SMILES | ALR H2O2 inh | HIF activator | AI-2 QS mod | Mot1-301 SUMO
CCN(C(=O)COC(=O)/C=C/c1ccc(OC(F)F)c(OC)c1)C1CCS(=O)(=O)C1 (stereo unspecified) | 3 | . | . | 3
COc1ccc(C(c2nnnn2C(C)C)N2CCN(C(=O)c3ccco3)CC2)cc1 (stereo unspecified) | -1 | 0 | 16 | 258
CCOC(CNc1ncnc2sc(-c3ccccc3)cc12)OCC | 97* | -21 | 11 | 167
CCC(C)c1c(O)nc(SCC(=O)N2CCCCC2)[nH]c1=O (stereo unspecified) | 11 | -1 | -2 | 9
S=c1[nH]nc(COc2ccc3ccccc3c2)o1 | 30 | 0 | 40 | 6
O=C(Nc1ccon1)c1sc2cc(F)ccc2c1Cl | -7 | . | . | 26
